# From PubChem BioAssay (Tox21)
# A number with no mark means an inactive call. Activity calls are given as the source filed them. Calls follow the shape of the dose curve; as a rule, active = well fitted curve in the direction sought with a large enough effect in the repeat runs; inconclusive = weak or mixed curves; inactive = flat fitted curve, though single readings scatter.
# Assay: qHTS assay to test for compound auto fluorescence at 460 nm (blue) in HEK293 cells (AID 720678)
# Details: blue autofluorescence 405/460 nm; series mostly up to 91.3 µM; fluorescence, % of triamterene: at the top concentration
# Excerpt: National Center for Advancing Translational Sciences [NCATS]
# NIH Chemical Genomics Center [NCGC]
# U.S. Environmental Protection Agency [EPA]
# National Institutes of Environmental Health Sciences [NIEHS]
# National Toxicology Program [NTP]
# U.S. Food and Drug Administration [FDA]
# Compound auto fluorescence often interferes with screening of the compound library against various biological targets and signaling pathways. Some of these compounds may have fluorophoric properties. Such properties may interfere with the assay outputs resulting in false positives and/or negatives. To decrease such complications and ensure the compound activities are relevant in terms of biological response, the Tox21 10K compound library was screened for auto fluorescence.
# From the fluorophores used as reporter signals in our screening assays, the auto fluorescence equivalencies of compounds against three fluorophores have been evaluated: Triamterene, Fluorescein and Rose Bengal sodium for blue, green and red fluorescence, respectively. The fluorescence intensities were measured using Excitation/Emission wavelengths at 405/460nm, 485/535nm and 540/590nm for blue, green and red labels, respectively. This assay includes the blue fluorescence data.
# Tox21 Assay Protocol Summary:
# 2,000 HEK293 cells in 5 uL of culture medium containing 10% dialyzed FBS per well were dispensed into black wall/clear bottom 1536-well plates using a Multidrop Combi Dispenser (Thermo Scientific). The assay plates were incubated for 4-5 hr at 37C to allow cell attachment to the well bottom, followed by the transfer of 23 nL compound or DMSO vehicle by a pintool work station (Kalypsys, San Diego, CA). After the assay plates were incubated overnight at 37C and 5% CO2, fluorescence intensities in the assay plates were measured by an Envision (PerkinElmer, Shelton, CT) plate reader using three labels for measuring blue, green and red fluorescence at […] 460, 535 and 590nm respectively.
# % is scaled to controls: 0 for no effect and ±100 for the full control effect.
Structure (SMILES),"fluorescence, % of triamterene",outcome
N=C(N)[Se],0.0309%,
ClCCCCCCCl,0.064%,
N[C@@H]1C[C@H]1c1ccccc1,0.23% [at 46 µM],
O=C(O)C(Cl)Br (stereo not given),-0.152% [at 95.7 µM],
C=CC1(C)OC(=O)N(c2cc(Cl)cc(Cl)c2)C1=O (stereo not given),,inactive
NNCc1ccccc1,-0.0015% [at 95.7 µM],
CC(C)(C)C(=O)C(Cl)Cl,-0.111%,
CNC(=O)Oc1ccccc1C(C)C,-0.108%,
CN(C)CCc1c[nH]c2cccc(OP(=O)(O)O)c12,-0.139%,
Cc1ccc(Cl)c(O)c1,-0.112% [at 46 µM],
CC1NCCOC1c1ccccc1 (stereo not given),0.0144% [at 46 µM],
OCC(Cl)CCl (stereo not given),0.0113%,
O=C(Cl)OCc1ccccc1,-0.0705%,
O=[N+]([O-])c1cccc(CCl)c1,-0.0531% [at 95.7 µM],
CCC(=O)OC1(c2ccccc2)CCN(C)CC1,0.231% [at 95.7 µM],
COc1ccccc1OC,-0.092%,
CCNP(=S)(OC)O/C(C)=C/C(=O)OC(C)C (stereo not given),0.153%,
C#CC(C)(C)O,-0.0352% [at 95.7 µM],
CON(C)C(=O)Nc1ccc(Br)cc1,-0.0003%,
NC1(c2ccccc2)CCCCC1,-0.0458%,

Structure (SMILES),"fluorescence, % of triamterene",outcome
Cc1cccc2sc3nncn3c12,0.125%,
Clc1nc(Cl)nc(Nc2ccccc2Cl)n1,0.27%,
CNC(=O)O/N=C(/CSC)C(C)(C)C,-0.0627%,
CN(C)CCN(C)C,0.026%,
CCCCCCC1CCOC1=O (stereo not given),0.072%,
ClC1=C(Cl)C2(Cl)C(CBr)CC1(Cl)C2(Cl)Cl (stereo not given),,inactive
Nc1c(Cl)c(F)nc(OCC(=O)O)c1Cl,-0.0865%,
CCCN1CCC[C@@H]2Cc3nc(N)ncc3C[C@H]21,-0.0129% [at 46 µM],
CC(C)(C)NC[C@H](O)c1ccc(O)cc1Cl,0.124% [at 46 µM],
O=C(CCl)NCO,-0.242%,
OP(O)c1ccccc1,-0.0258% [at 95.7 µM],
CCOC(=O)CCl,-0.203%,
CC(C)(C)C(=O)Cl,-0.324% [at 95.7 µM],
Cc1ccc(S(=O)(=O)N[C@@H](CCCCN)C(=O)CCl)cc1,1.93% [at 46 µM],
NCC1(CC(=O)O)CCCCC1,0.0823% [at 18.6 µM],
CS(=O)(=O)c1ccc(C(=O)C2C(=O)CCCC2=O)c(Cl)c1COCC(F)(F)F,0.0198%,
CCOC(=O)COc1ccc(Cl)cc1Cl,0.0446%,
Cn1c(N)nc2c3cccnc3ccc21,0.171%,
CCCC(C)C1(CC)C(=O)N=C(S)NC1=O (stereo not given),-0.0142% [at 46 µM],
CNC(=O)Oc1cc(C)c(N(C)C)c(C)c1,-0.178%,
